# Screening results: PubChem, several laboratories
# Most compounds without a hit are left out; they make up all but 1.7% or so of the library.
# H9c2 TAG inh – inhibitors of triacylglycerol accumulation, primary screen, cell-based, uHTS, fluorescence, H9c2 | H9c2 cells, Nile Red lipid (TAG) fluorescence; cells loaded with 200 µM oleic acid | inhibition, % at 12.5 µM | hit rate 0.66% among 230,000 | AID 651582, 2012;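 active = pattern-corrected inhibition of lipid staining of at least 50% with the nuclear-stain viability signal not falling by more than 50%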;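 note: 0% = DMSO wells and 100% = triacsin C control wells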
# CHT inh – inhibitors of human choline transporter CHT; hit rate 0.86% among 310,000; CHT-expressing cells, membrane potential dye, choline response; active compounds read low; High affinity choline transporter 1 (Homo sapiens), Q9GZV3; B-score at 10 µM;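 active = B-score over 3 SD under the library average, and starting fluorescence ratio not unusually high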;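 note: choline stimulus applied at its EC90 after an EC20 pre-addition; B-score computed on integrated fluorescence ratio after choline addition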
# Target sequence (Q9GZV3 whole entry, looked up): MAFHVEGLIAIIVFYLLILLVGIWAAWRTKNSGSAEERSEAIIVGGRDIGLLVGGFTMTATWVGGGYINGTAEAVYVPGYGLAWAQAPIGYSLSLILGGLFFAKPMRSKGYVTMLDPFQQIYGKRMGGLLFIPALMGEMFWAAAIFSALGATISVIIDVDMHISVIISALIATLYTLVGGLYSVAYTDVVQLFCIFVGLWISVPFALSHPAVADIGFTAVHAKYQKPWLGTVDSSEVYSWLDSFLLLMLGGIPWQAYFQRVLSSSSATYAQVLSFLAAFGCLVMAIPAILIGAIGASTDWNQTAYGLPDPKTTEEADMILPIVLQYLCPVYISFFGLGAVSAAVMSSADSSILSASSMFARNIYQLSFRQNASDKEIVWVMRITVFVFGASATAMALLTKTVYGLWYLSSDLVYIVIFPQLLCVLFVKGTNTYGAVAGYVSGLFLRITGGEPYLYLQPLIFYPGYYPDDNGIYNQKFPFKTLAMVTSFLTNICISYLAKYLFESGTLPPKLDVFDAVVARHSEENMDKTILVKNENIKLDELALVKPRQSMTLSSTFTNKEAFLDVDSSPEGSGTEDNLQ
# CHT PAM – CHT positive allosteric modulators, primary screen, cell-based, membrane potential dye, choline EC20; AID 488977, 2010; CHT-expressing cells; active compounds read high; LV-AA mutant CHT in HEK293 cells; B-score at 10 µM; hit rate 0.49% among 310,000; High affinity choline transporter 1 (Homo sapiens), Q9GZV3;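 active = initial fluorescence not abnormally high and integrated response B-score, plate-corrected, over 3 SD above library mean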
# MIN6 prolif – inducers of MIN6 beta-cell proliferation, primary screen, ATP luminescence, uHTS; MIN6 cells proliferation, ATPlite luminescence, 48 h; cells starved in 0.2% serum; 100% = growth in 10% serum; proliferation, % at 10 µM; hit rate 0.29% among 330,000; AID 2380, 2010;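 active = compounds whose signal lies at least 3.5 SD above the mean of all wells on their plate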;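 note: 0% = DMSO-treated cells in low-serum medium and 100% = 10% serum control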
# CHT inh conf – CHT inhibitors, confirmation, cell-based, membrane potential dye, duplicate; shares compounds with CHT inh; CHT-expressing cells, choline membrane potential dye; LV-to-AA substituted CHT, HEK293 cells; CHT activity remaining % of control (active compounds read low), % at 10 µM; hit rate 70% among 2,400; AID 493221, 2011;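 active = choline transporter activity left, mean of duplicates at 10 µM, below buffer-only control mean minus 3 SD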;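 note: depolarization triggered by choline at its EC90 following an EC20 pre-addition; 0% = hemicholinium-3 full block and 100% = buffer-only control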
# HEK293 MPD ctr – membrane potential effects in parental HEK293, counter-screen for CHT inhibitor project, cell-based, membrane potential dye. choline response; active = decrease or increase beyond buffer ±3SD. membrane potential ratio readout (active if shifted either direction beyond buffer ±3SD; no single direction) at 10 µM. hit rate 4% among 2,400. shares compounds with CHT inh;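 note: parental cells lack the transporter so any hit is non-specific; ratio is peak minus trough fluorescence over baseline after EC90 choline challenge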
# Active calls of the source: *; i = inactive; · = not tested or not shown.
SMILES,H9c2 TAG inh,CHT inh,CHT PAM,MIN6 prolif,CHT inh conf,HEK293 MPD ctr
CCOC(=O)N1CCC(Nc2ncnc3c2cnn3-c2ccc(C)cc2C)CC1,-5.5,-6.87*,i,-0.9,i,i
Cc1sc[n+](CC(=O)c2ccc(Br)cc2)c1C,·,-13.4*,i,1.3,24.2%*,i
O=S(=O)(Nc1nc2ccccc2s1)c1ccc(Cl)nc1,15.0,i,i,-1.5,67.0%*,i
COC(=O)c1cccc(NC(=O)c2ccc(S(=O)(=O)N3CCN(C)CC3)cc2)c1,·,-5.06*,i,-1.2,32.6%*,i
COc1ccc(NC(=O)c2ccccc2NC(=O)c2ccccc2C(=O)O)c(OC)c1,·,i,i,-2.7,·,·
O=C(Nc1nnc(C2CC2)s1)c1cc([N+](=O)[O-])ccc1N1CCCCC1,·,i,i,-2.2,·,·
O=C(Nc1nc(-c2ccccc2)cs1)c1ccc(=O)[nH]c1,5.2,-6.01*,i,-6.3,69.7%*,i
CC(=O)Oc1ccc(-c2cccc(C(=O)N(C)c3ccc(O)cc3)c2)cc1,-6.1,i,i,-2.5,·,·
CC(C)CCN1CCN(CCCn2cccn2)CC1CCO (centres undefined),-3.6,i,i,3.0,·,·
CN(C)S(=O)(=O)N1CCN(c2ccc([N+](=O)[O-])c(NC3CC3)c2)CC1,-2.2,i,i,6.0,·,·
Cc1ccc(C(=O)N2CCC(C(=O)Nc3cccc([N+](=O)[O-])c3)CC2)cc1,-13.1,i,i,-2.4,·,·
CC(C)Cc1csc(NC(=O)c2ccc(Br)cc2)c1C(=O)O,-0.1,-10.2*,i,-5.1,60.9%*,i
CCCOC(=O)C(C)n1cnc2scc(-c3ccc(C)cc3)c2c1=O (centres undefined),·,i,i,-4.8,·,·
O=C(C(c1ccccc1)c1ccccc1)N1CC[C@@]2(O)CCCC[C@H]2C1,-0.5,i,i,-0.7,·,·
COC(=O)CCCCCCCCC(O)C[N+]1(C)CCOCC1 (centres undefined),-8.8,i,i,9.4,·,·
Cc1cc(C)nc(N2CCC(C(=O)NCc3cccs3)CC2)n1,·,-8.3*,i,-3.1,i,i
CN(CCC#N)C(=O)COC(=O)c1ccccc1C(=O)c1ccc(Cl)c([N+](=O)[O-])c1,·,-4.95*,i,·,48.6%*,i
CC(C)Cn1c(N)c(C(=O)COC(=O)CCNS(=O)(=O)c2ccccc2)c(=O)n(C)c1=O,-10.5,-6.31*,i,-3.0,37.5%*,i
O=C1CC2C(CC(OC(=O)c3ccc(-c4ccccc4)cc3)C2CO)O1 (centres undefined),-0.3,i,i,-1.3,·,·
CC1CCCCC1NC(=S)Nc1ccc(SC(F)F)cc1 (centres undefined),-1.6,-5.49*,i,-3.9,66.0%*,i
Cc1nn(C(C)C(=O)NC(C)CCc2ccccc2)c(=O)c2cc3occc3n12 (centres undefined),·,-6.92*,i,-1.5,54.7%*,i
COc1cc(/C=C2\SC(=S)N(NC(=O)c3ccncc3)C2=O)ccc1O,-6.1,-9.83*,i,-0.8,-0.4%*,-8.53*
CC(=O)Nc1ccc(NC(=O)CSc2nnc(NC(=O)Cc3ccc(F)cc3)s2)cc1,20.1,i,i,5.8,·,·
Cc1nc(N2CCCCC2C)c2c(C)c(C(=O)Nc3ccccc3C(F)(F)F)sc2n1 (centres undefined),·,-7.49*,i,-5.4,i,i
CCc1nn2c(NCCCO)cc(C)nc2c1-c1ccc(F)cc1,·,i,i,-3.5,·,·
SMILES,H9c2 TAG inh,CHT inh,CHT PAM,MIN6 prolif,CHT inh conf,HEK293 MPD ctr
NC(=O)CC(NC(=O)c1ccccc1)c1ccc(N2CCCCCCC2)c([N+](=O)[O-])c1 (centres undefined),22.6,-11*,i,-5.2,1.4%*,i
Cc1cccc(C)c1NC(=O)CSc1cc(C(=O)c2nccn2C)c2ccccc2n1,·,-9.55*,i,-1.9,i,i
O=C(O)/C=C/c1cn(-c2ccccc2)nc1-c1ccccc1,·,i,i,-3.8,·,·
c1ccc(-c2nnc(-c3ccccn3)nn2)nc1,2.8,i,i,-4.5,·,·
O=C(O)CC1=C(O)C(=O)N(c2ccccc2)C1c1ccc(Cl)cc1 (centres undefined),5.5,i,i,4.7,·,·
CCOC(=O)C1(CC2CCCCO2)CCN(Cc2c(C)cc(C)cc2-n2cccn2)CC1 (centres undefined),-1.4,i,i,-0.5,·,·
Cc1ccc(S(=O)(=O)N2C[C@@H](C)[C@]3(C2)[C@H](O)[C@H](OC(=O)NC2CCCC2)C[C@H]2C(=O)N(c4ccccc4)C(=O)[C@H]23)cc1,-5.7,·,·,·,·,·
COc1c(N2CCN(C(=S)Nc3ccc(F)cc3)C(C)C2)c(F)cc2c(=O)c(C(=O)O)cn(C3CC3)c12 (centres undefined),·,i,i,1.0,·,·
CC(C)c1ccc(/C=C/c2ccc(=O)n(C)n2)cc1,17.0,-6.9*,i,-5.3,i,i
CCN(CC)c1ccc(NC(=O)CNCc2ccccc2Cl)c(C)c1,·,-5.19*,i,-0.2,57.4%*,i
Cc1c(C(=O)N(C)CCCCN2CCOCC2)oc2c(F)cccc12,5.9,i,i,-3.8,·,·
Cc1ccc(C(=O)C[n+]2cccc3ccccc32)cc1,-5.7,-6.54*,i,0.1,28.7%*,i
CCOc1ccc(N2C(=O)CC(NCCNc3ccc(C(=O)c4cccs4)cc3)C2=O)cc1 (centres undefined),6.2,i,i,-3.4,·,·
CC1CCC2(CC1)NC(=O)N(Cc1cccc(C(F)(F)F)c1)C2=O (centres undefined),-0.5,i,i,-0.5,·,·
C#CCNc1c2c(nc3ncnn13)CC(C)CC2 (centres undefined),-9.3,-5.24*,i,-1.6,63.5%*,i
Cc1ccc(N2CCN(C(=O)C3CCCN(c4ncnc5c4nc4n5CCCCC4)C3)CC2)c(C)c1 (centres undefined),·,-5.94*,i,-3.4,45.1%*,i
COc1ccc(C(=O)N2CCCC(O)C2)cc1OC1CCN(C(C)C)CC1 (centres undefined),0.6,-7.07*,i,1.2,61.5%*,i
O=c1c2ccccc2sc2ccccc12,3.0,·,·,·,·,·
CC(=O)c1ccccc1OCCCCN1CCCCC1,·,i,i,-1.4,·,·
O=C1C[C@H]2[C@H](CO)[C@@H](OC(=O)c3ccc(-c4ccccc4)cc3)C[C@H]2O1,1.1,-5.75*,i,-2.8,63.8%*,i
CC(/C=C1\SC(=S)N(NC(=O)c2ccncc2)C1=O)=C\c1ccccc1,-6.8,-6.49*,i,-1.8,15.4%*,i
O=C(C1CCC1)N1CCN(c2ccc(Cl)cc2)CC1,-33.1,i,i,0.2,·,·
